# E coli growth-1: reduces bacterial viability in AddAB counter-screen | E. coli V3065 growth, OD600 absorbance, 18 h | inhibition, % at 11.9 µM | 330,000 tested, 0.27% active | AID 449728;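 active = inhibition above the campaign's mean inhibition across all tested compounds plus 3 SD, cut at about 9.9% in these data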;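 note: uninfected addAB+ strain grown without phage in ampicillin broth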
# PfHsp90 set2: growth inhibition of yeast expressing Plasmodium Hsp90; S. cerevisiae expressing PfHsp90, BacTiter-Glo ATP, 48 h; yeast lacking PDR1 and PDR3 efflux regulators; inhibition, % at 9.4 µM; 310,000 tested, 0.32% active; AID 504621;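 active = every replicate shows inhibition above about 80%, whatever the replicate mean, limit read from the data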
# Tat export inh: blocks Tat-dependent protein export in E. coli | 340,000 tested, 0.036% active | E. coli MC4100 TorA-mCherry Tat export, fluorescence | inhibition, % at 10 µM | AID 488895;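 active = mean replicate inhibition at least 50% and at least half of replicates individually reaching 50%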;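 note: exported cargo escapes ClpAP degradation while cytoplasmic cargo is degraded and loses fluorescence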
# AddAB inh: less growth of phage-infected E. coli with AddAB | E. coli expressing H. pylori AddAB, absorbance growth | inhibition, % at 11.9 µM | 330,000 tested, 0.29% active | AID 435030; in the data active = inhibition above about 12%
# phage Ecoli inh: E. coli growth loss with phage present; inhibition, % at 11.9 µM; growth absorbance; AID 651602; 360,000 tested, 0.26% active; in the data active = inhibition above about 11%
# E coli growth-2: blocks Escherichia coli growth. OD600, 23 h; stronger effect = lower value. OD600 absorbance (no concentration beside the values). 330,000 tested, 0.21% active. AID 1053175;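 active = OD600 absorbance below the run mean of sample wells minus 3.6 SD, in any replicate, cut at about 0.56 in these data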
# RecBCD conf: growth loss of phage-infected V66 E. coli, RecBCD confirmation screen | 890 tested, 45% active | inhibition, % at 11.9 µM | E. coli V66 + T4 2- phage, growth OD | shares compounds with phage Ecoli inh;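 active = mean inhibition over triplicates exceeding the hit threshold derived in the original primary screen, cut at about 11% in these data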
# Ecoli viability: bacterial viability inhibition counter-screen for RecBCD; shares compounds with phage Ecoli inh; E. coli viability, absorbance (OD) growth; inhibition, % at 11.9 µM; 890 tested, 29% active; in the data active = inhibition above about 20%;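 note: E. coli strain V66 grown with compound alone and no phage infection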
# AddAB phage OD: growth loss of phage-infected AddAB E. coli, RecBCD counter-screen. inhibition, % at 11.9 µM. shares compounds with phage Ecoli inh. 890 tested, 45% active. E. coli expressing H. pylori AddAB + T4 phage, OD growth; gene 2 mutant T4, recBCD-deleted host;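 active = mean inhibition above the solvent-only control wells' mean plus 3 SD, cut at about 22% in these data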;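 note: higher means less bacterial growth from phage killing when AddAB is blocked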
# A number is an active result; n = inactive; x = no result given. The list is not random: actives were taken first. Their share in the collection is about 0.69%.
SMILES,E coli growth-1,PfHsp90 set2,Tat export inh,AddAB inh,phage Ecoli inh,E coli growth-2,RecBCD conf,Ecoli viability,AddAB phage OD
CC(=NNc1nc2ccccc2o1)c1cc2ccccc2cn1,x,145,n,x,12,x,n,n,n
O=C(NNS(=O)(=O)c1ccc(F)cc1)c1cc(Cl)ccc1O,x,n,n,x,15,n,n,n,n
CNC(=O)Cn1ncc2c(C)n(Cc3ccc(C)cc3)c(C)c2c1=O,n,n,n,n,n,n,x,x,x
CC(C)CC(CN=[N+]=[N-])N1CCN(Cc2ccccc2)CCC1=O (configuration not stated),x,x,x,x,x,n,x,x,x
COC(=O)c1ccc(NC(=O)Nc2ccccc2F)cc1,n,n,n,n,n,n,x,x,x
CCn1cc(C(=O)NCCc2ccc(Cl)cc2)c(=O)c2ccc(C)nc21,x,n,n,x,n,n,x,x,x
Nc1nc(N)nc(-c2ccc([N+](=O)[O-])o2)n1,x,n,n,x,103,0.51,64,89,98
Cc1nc(N)nc(N)c1/C=C/C(C)(C)c1ccc(Cl)cc1,x,n,n,x,100,0.069,82,89,100
COc1ccc(CC(=O)ON=C(N)c2ccc(Br)cc2)cc1OC,x,x,x,x,x,n,x,x,x
O=C(NNC(=O)c1cc2ccccc2cc1O)Nc1ccccc1F,9.9,n,n,n,11,n,n,n,n
O=[N+]([O-])c1ccc(NC(=S)NCCc2ccc(Cl)cc2)cc1,11,108,n,n,13,n,n,n,n
COc1cccc(-c2cnc(C(O)c3cc(F)cc(Cl)c3)[nH]2)c1 (configuration not stated),x,x,x,x,n,x,x,x,x
Cc1cn([C@H]2C=C[C@@H](CO)O2)c(=O)[nH]c1=O,n,n,n,n,22,n,16,n,51
COc1cccc(C2c3c(oc4ccccc4c3=O)C(=O)N2CCCN2CCOCC2)c1 (configuration not stated),n,n,n,n,15,n,n,n,n
O=C(Nc1ccccn1)C(c1ccccc1)c1ccccc1,x,x,x,x,12,x,n,n,n
O=S(=O)(c1ccc(Cl)cc1)N1CCN(Cc2ccc(O)c3ncccc23)CC1,n,x,n,n,17,n,n,n,n
O=S(=O)(Oc1ccccc1)c1cccnc1,n,n,n,n,101,n,n,n,n
CC1CN=C(N(C)C)N1CCC1CCCC1 (configuration not stated),x,x,x,x,x,n,x,x,x
COc1ccc(C=NNC(=O)c2cccc([N+](=O)[O-])c2)cc1OS(=O)(=O)c1ccc(C)cc1,x,x,x,x,x,n,x,x,x
COc1ccc(C=NNC(=O)CCN2CCCCC2c2cccnc2)cc1Cn1cc([N+](=O)[O-])cn1 (configuration not stated),x,x,x,x,x,n,x,x,x
CCc1ccc(NC(=O)NNC(=O)c2ccc3ccccc3c2O)cc1,x,n,n,x,13,n,n,n,n
CC(C)C1C(=NO)CC(c2ccccc2)NC1c1ccccc1 (configuration not stated),x,x,x,x,x,n,x,x,x
CCOC(=O)c1c(NC(=O)C(=O)NN=C(C)c2ccc(OC)cc2)sc2c1CCCCC2,x,x,x,x,x,n,x,x,x
Cc1ccccc1-n1c(C)cc(C=NNC(=O)c2ccc(CN3CCOCC3)cc2)c1C,x,x,x,x,x,n,x,x,x
COc1cc(C=NNC(=O)Cc2csc(C)n2)ccc1OCC(C)C,x,x,x,x,x,n,x,x,x
SMILES,E coli growth-1,PfHsp90 set2,Tat export inh,AddAB inh,phage Ecoli inh,E coli growth-2,RecBCD conf,Ecoli viability,AddAB phage OD
S=C(NCc1ccccc1Cl)Nc1ccccc1Cl,n,n,n,n,n,n,x,x,x
C(=NN=Cc1cccs1)c1cccs1,x,x,x,x,x,n,x,x,x
Fc1ccc(NC(=S)NCc2ccccc2)cc1,n,n,n,n,n,n,x,x,x
Nn1c(SCc2cccc(Br)c2)nnc1-c1ccncc1,n,n,n,n,100,n,n,n,n
COc1ccc(S(=O)(=O)N(CC(=O)NN=Cc2ccc(C(=O)O)cc2)Cc2ccccc2)cc1OC,x,x,x,x,x,n,x,x,x
Cc1cc(OC(F)F)ccc1NC(=O)Nc1ccc([N+](=O)[O-])cc1,n,n,n,n,13,n,n,n,n
Cn1cc([N+](=O)[O-])c(C(=O)N/N=C/c2ccc([N+](=O)[O-])cc2)n1,n,n,n,n,11,x,n,n,n
Cc1cc(SCC(=O)NN=Cc2ccc(O)cc2O)c(C)cc1Br,x,x,x,x,x,n,x,x,x
COc1ccccc1S(=O)(=O)Cc1ccc(C(=O)N2CCOCC2)o1,n,n,n,n,35,n,n,n,n
O=C1CSC(=S)N1N=Cc1ccc2c(c1)OCCO2,x,x,x,x,x,n,x,x,x
Cc1noc(C)c1COC(=O)c1cc(S(=O)(=O)N2CCOCC2)ccc1Cl,n,n,n,n,n,n,x,x,x
c1cc(-c2ccoc2)n2ccnc2c1,x,x,x,x,n,x,x,x,x
CCOC(=O)c1ccc(NC(=O)CSc2nc3ncccc3[nH]2)cc1,n,n,n,n,11,n,n,n,n
CC(=O)c1ccc(NC(=O)Nc2cccc(Cl)c2)cc1,n,n,n,n,11,0.51,n,n,n
O=C(Nc1cccc(Cl)c1)Nc1nnc(-c2ccncc2)s1,n,n,n,n,13,n,n,n,n
O=C(NN=Cc1ccco1)Nc1cccc(Cl)c1,x,x,x,x,x,n,x,x,x
Cc1ccc(NCC(=O)N/N=C\c2ccc([N+](=O)[O-])o2)cc1,n,n,n,n,n,x,x,x,x
COc1ccc(C=NNC(=O)c2ccc(Br)o2)cc1Cn1cc([N+](=O)[O-])cn1,x,x,x,x,x,n,x,x,x
CC12CCC(C(=O)N(CSC(=S)NN=Cc3ccccc3)C1=O)C2(C)C (configuration not stated),x,x,x,x,x,n,x,x,x
O=[N+]([O-])c1ccc(N/N=C/c2ccc(O)c(O)c2O)c(S(=O)(=O)N2CCOCC2)c1,x,n,n,x,11,x,n,n,n
O=c1[nH]cnc2c1ncn2C1CCC(CO)O1 (configuration not stated),x,x,x,x,87,x,74,90,98
O=C(O)C1=CC(c2cccs2)CC(OCCCCO)O1 (configuration not stated),x,x,x,x,x,n,x,x,x
CC(=O)SC1CC(=O)N(c2c(C)cccc2C)C1=O (configuration not stated),n,n,n,n,12,n,n,n,n
COCCN1CSC(=S)N(Cc2ccco2)C1,n,n,n,n,n,n,x,x,x
